# Data as given in PubChem BioAssay.
# Several values for one entry are separate records, joined by “and”; a condition that tells them apart may be missing. Equal values may be shown once. Inconclusive results are not listed. Activity calls are given as the source filed them.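 Rule for the calls, unless noted: active = compounds killing one labelled cell type while sparing the other, by normalised counts and ratio limits, not self-fluorescent; inactive = the rest.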
# Experiments:
# [1] = liver-stage malaria parasite growth inhibition, primary screen, cell-based, HepG2, luciferase luminescence, HepG2 viability (AID 624349; in the data active = parasite load remaining mostly below about 12%, no sharp cut-off; inactive = mostly above about 10%;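 note: 100% = mean of DMSO negative control wells on the same plate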); settings: P. berghei liver stage in HepG2, luciferase luminescence, concentration not given here; parasite load remaining: stronger effect = lower value; viability: measured here: HepG2 viability without parasites
# [2] = differential killing of epithelial or mesenchymal cells, primary screen, imaging, PC-3E GFP, TEM4-18 mCherry, co-culture (AID 1345086); settings: imaging cell counts, at 1 µM; for red/green cell ratio (normalised): actives lie on both sides, counts scaled to control wells, 1 = unselective;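 for all read-outs here: cells exposed to compound for 72 h before imaging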;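 for red/green cell ratio (normalised): normalised mesenchymal count divided by normalised epithelial count so high means epithelial killing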
# [3] = sensitizers of A549 cells to miR-34 induction, primary screen, imaging, A549 dox-inducible miR-34, nuclei and caspase counts (AID 1347080;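 active = compounds whose cell count with miR-34 switched on is under 0.7 times the count with it off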); settings: A549 miR-34 inducible, Hoechst nuclei count, 48 h
# [4] = biological target: NAD(+) hydrolase SARM1 (Homo sapiens) (UniProt Q6SZW1); test: SARM1 TIR NADase inhibitors, cell lysate, NAD-Glo luminescence (AID 1508614;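 active = compound whose remaining NAD level is above about 45 nM, limit read from the data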;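 note: higher remaining NAD means stronger inhibition of SARM1 NADase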); settings: SAM-TIR HEK293T lysate NADase, at 1 µM, stronger effect = higher value
# Chain of NAD(+) hydrolase SARM1 (Homo sapiens) (Q6SZW1 whole entry, looked up): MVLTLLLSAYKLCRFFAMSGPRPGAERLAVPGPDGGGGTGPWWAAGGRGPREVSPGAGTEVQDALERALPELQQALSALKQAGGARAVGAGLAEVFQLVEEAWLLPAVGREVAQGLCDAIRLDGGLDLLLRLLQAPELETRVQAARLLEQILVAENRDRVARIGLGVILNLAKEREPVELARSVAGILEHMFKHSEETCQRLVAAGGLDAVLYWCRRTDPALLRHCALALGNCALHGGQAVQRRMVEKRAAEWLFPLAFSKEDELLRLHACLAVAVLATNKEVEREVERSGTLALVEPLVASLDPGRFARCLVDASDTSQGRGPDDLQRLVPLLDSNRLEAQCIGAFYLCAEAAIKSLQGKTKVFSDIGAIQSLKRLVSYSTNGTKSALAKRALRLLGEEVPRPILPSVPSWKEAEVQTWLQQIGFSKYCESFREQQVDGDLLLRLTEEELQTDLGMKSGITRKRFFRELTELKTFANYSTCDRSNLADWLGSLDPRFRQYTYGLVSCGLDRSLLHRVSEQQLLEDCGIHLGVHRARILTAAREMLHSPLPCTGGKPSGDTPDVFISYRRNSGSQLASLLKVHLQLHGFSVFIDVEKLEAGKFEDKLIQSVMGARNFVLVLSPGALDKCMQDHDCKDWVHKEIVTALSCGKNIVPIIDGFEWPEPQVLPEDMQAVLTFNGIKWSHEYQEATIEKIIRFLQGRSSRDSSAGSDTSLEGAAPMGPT
# [5] = biological target: ATP-dependent translocase ABCB1 (Homo sapiens) (UniProt P08183); test: MDR1 (ABCB1) efflux transporter inhibition, cell-based (AID 377; in the data active = fluorescence slope change above about 50%); settings: MDR1-expressing cells, fluorescent substrate accumulation slope; stronger effect = higher value; concentration not given here
# Chain of ATP-dependent translocase ABCB1 (Homo sapiens) (P08183 whole entry, looked up): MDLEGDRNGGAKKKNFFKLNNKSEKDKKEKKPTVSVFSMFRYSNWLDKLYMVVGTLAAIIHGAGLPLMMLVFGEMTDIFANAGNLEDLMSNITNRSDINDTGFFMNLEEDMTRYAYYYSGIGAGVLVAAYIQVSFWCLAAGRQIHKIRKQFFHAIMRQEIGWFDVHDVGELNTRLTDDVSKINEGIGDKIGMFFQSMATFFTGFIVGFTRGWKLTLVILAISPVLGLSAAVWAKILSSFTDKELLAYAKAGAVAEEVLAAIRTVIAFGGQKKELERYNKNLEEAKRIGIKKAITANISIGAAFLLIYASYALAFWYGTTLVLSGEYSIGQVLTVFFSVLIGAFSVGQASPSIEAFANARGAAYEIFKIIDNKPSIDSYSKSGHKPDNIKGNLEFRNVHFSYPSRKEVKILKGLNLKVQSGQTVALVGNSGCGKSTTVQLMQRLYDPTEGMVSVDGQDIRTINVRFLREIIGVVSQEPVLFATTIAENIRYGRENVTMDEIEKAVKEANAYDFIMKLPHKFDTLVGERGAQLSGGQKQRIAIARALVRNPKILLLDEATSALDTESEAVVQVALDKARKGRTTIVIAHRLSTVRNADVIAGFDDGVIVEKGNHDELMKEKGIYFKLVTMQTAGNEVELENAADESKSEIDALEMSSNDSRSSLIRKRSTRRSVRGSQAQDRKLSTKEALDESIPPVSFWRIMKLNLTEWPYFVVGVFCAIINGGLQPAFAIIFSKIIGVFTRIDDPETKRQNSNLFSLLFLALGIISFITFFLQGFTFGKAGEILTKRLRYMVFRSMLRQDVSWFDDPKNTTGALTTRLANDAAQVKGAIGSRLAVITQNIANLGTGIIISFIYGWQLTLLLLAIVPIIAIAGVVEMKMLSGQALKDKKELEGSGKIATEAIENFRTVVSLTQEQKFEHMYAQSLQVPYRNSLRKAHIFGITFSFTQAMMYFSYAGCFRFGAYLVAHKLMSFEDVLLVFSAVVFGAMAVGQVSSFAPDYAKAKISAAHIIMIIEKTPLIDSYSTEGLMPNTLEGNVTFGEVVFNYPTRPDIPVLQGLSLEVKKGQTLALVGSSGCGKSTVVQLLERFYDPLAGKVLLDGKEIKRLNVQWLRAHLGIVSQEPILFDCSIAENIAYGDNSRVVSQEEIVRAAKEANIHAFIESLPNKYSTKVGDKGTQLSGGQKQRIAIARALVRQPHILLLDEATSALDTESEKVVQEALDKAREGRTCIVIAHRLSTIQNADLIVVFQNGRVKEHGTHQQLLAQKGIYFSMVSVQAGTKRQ
# [6] = antimalarial activity against Dd2 strain (AID 2302;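 active = growth inhibition above 50% at the single 2 µM test dose, taken to imply half-maximal potency below 2 µM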;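 note: 0% = DMSO untreated growth and 100% = chloroquine plus artemisinin killed control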); settings: P. falciparum Dd2 in RBCs, LDH growth readout, 72 h; at 2 µM; stronger effect = higher value
# [7] = HepG2 cytotoxicity, primary screen, cytotoxicity control for P. falciparum antimalarial project, cell-based, ATP luminescence (AID 2303;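 active = inhibition above 50%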;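 note: 0% = DMSO wells and 100% = digitonin-killed cells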); settings: HepG2 viability, 24-48 h, at 10 µM, stronger effect = higher value
# [8] = biological target: L-lactate dehydrogenase (Plasmodium falciparum (isolate CDC / Honduras)) (UniProt Q27743); test: PfLDH activity inhibition – cell lysate, 3D7 strain, counter-screen for P. falciparum growth inhibition project (AID 2304; call rule not given here;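 note: 0% = vehicle and 100% = reference inhibitor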); settings: P. falciparum 3D7 crude extract, LDH APAD/NBT absorbance; at 2 µM; stronger effect = higher value
# Chain of L-lactate dehydrogenase (Plasmodium falciparum (isolate CDC / Honduras)) (Q27743 whole entry, looked up): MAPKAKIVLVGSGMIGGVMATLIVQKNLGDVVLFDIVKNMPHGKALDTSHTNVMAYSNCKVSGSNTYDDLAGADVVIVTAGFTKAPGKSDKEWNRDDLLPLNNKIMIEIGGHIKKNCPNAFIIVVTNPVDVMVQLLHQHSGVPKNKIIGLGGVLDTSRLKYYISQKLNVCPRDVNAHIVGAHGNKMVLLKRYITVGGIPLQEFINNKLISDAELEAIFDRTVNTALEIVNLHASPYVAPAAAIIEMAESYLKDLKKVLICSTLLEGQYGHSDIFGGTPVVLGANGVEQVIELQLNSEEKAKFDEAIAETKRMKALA
# [9] = inhibition of 3D7 malaria parasite growth – strain 3D7 (AID 2306; call rule not given here;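 note: 0% = DMSO wells and 100% = chloroquine plus artemisinin control wells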); settings: P. falciparum 3D7 erythrocytic growth, LDH absorbance, 72 h; at 2 µM; stronger effect = higher value
# [10] = hESC survival regulators, cell-based (AID 493140; call rule not given here;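 note: cells exposed to compounds for four days before counting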); settings: human embryonic stem cell survival screen; stronger effect = higher value
# [11] = survival rescue of mitochondrial mutant cells in low glucose, primary screen, MELAS cybrids, Rieske KO mouse fibroblasts, CellTiter-Glo (AID 1508586;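 active = mean z-score across replicates of 1.96 or higher in either the MELAS or the Rieske mutant cell line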;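 note: z relative to plate mean and SD of compound and empty wells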)
# [12] = biological target: Mitogen-activated protein kinase 7 (Homo sapiens) (UniProt Q13164); test: ERK5 transactivation activators in reporter cells, primary screen, cell-based, HTS (AID 1508626;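 active = luciferase signal above three times the same-plate solvent-only control wells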;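 note: luciferase driven by Gal4-ERK5 fusion binding five Gal4 sites before minimal TATA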); settings: HeLa Gal4-ERK5 transactivation, 18 h, at 5 µM, stronger effect = higher value
# Chain of Mitogen-activated protein kinase 7 (Homo sapiens) (Q13164 whole entry, looked up, the tested form may be a part): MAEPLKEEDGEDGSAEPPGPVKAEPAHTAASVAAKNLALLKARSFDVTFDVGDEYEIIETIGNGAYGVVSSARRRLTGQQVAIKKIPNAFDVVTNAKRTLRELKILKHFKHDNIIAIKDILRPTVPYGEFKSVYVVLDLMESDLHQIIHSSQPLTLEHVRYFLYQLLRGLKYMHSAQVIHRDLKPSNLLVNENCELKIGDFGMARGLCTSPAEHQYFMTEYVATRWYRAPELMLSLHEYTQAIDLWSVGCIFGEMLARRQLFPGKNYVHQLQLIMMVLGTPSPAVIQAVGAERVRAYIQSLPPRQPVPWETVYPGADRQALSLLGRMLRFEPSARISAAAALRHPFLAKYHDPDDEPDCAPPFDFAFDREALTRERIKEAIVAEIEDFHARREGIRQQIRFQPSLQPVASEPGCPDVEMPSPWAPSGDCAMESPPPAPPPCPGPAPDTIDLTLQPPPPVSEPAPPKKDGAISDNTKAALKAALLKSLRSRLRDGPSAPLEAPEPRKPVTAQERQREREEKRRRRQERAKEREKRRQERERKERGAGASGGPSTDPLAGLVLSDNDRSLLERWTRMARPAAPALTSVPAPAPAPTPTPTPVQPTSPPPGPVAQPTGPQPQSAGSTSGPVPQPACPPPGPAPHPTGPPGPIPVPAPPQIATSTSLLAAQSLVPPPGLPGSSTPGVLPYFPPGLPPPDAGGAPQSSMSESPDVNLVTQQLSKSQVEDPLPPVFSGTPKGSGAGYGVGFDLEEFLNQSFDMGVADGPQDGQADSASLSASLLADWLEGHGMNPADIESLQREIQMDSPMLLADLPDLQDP
# [13] = viability rescue of complex I mutant cybrids, primary screen, cell-based, galactose medium, ATP luminescence (AID 1645843;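 active = z-score of at least 1.8 in each of two replicates, scored against plate mean and spread of sample wells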;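 note: positive z means more ATP and so rescue of galactose-driven cybrid death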); settings: complex I mutant cybrid cells, 72 h, stronger effect = higher value
# [14] = measured here: epithelial PC-3E GFP cell survival
# [15] = measured here: mesenchymal TEM4-18 mCherry cell survival
# [16] = stronger effect = lower value, cell number ratio, induced over uninduced
# [17] = measured here: relative caspase fold change +Dox/-Dox
# [18] = measured here: total cells with miR-34 induction, stronger effect = lower value
# [19] = measured here: total cells without miR-34 induction
compound,measurement,setting,value
COc1cc(NS(C)(=O)=O)ccc1Cc1c2ccccc2nc2ccccc12,parasite load remaining,[1],41.6% (inactive)
same,viability,[1],143%
same,red/green cell ratio (normalised),[2],0.96 (inactive)
same,normalised cell number,[2]; [14],0.32
same,normalised cell number,[2]; [15],0.31
same,fold change,[3]; [16],0.911 (inactive)
same,fold change,[3]; [17],3.12
same,cell count,[3]; [18],3640
same,cell count,[3]; [19],4000
CC(C)(C)NC[C@H](O)COc1ccccc1C1CCCC1,red/green cell ratio (normalised),[2],1.04 (inactive)
same,normalised cell number,[2]; [14],1.13
same,normalised cell number,[2]; [15],1.17
same,remaining NAD,[4],10 nM (inactive)
CCCCCCCCCCCCCCCC(=O)OC[C@H](NC(=O)C(Cl)Cl)[C@H](O)c1ccc([N+](=O)[O-])cc1,parasite load remaining,[1],77.1% (inactive)
same,viability,[1],134%
same,red/green cell ratio (normalised),[2],1.04 (inactive)
same,normalised cell number,[2]; [14],1.01
same,normalised cell number,[2]; [15],1.06
same,fold change,[3]; [16],0.906 (inactive)
same,fold change,[3]; [17],2.23
same,cell count,[3]; [18],10500
same,cell count,[3]; [19],11500
CC(=O)OCC(=O)[C@@]1(OC(C)=O)[C@@H](C)CC2C3C[C@H](F)C4=CC(=O)C=C[C@]4(C)[C@@]3(F)[C@@H](O)C[C@@]21C (stereo partly drawn),parasite load remaining,[1],202% (inactive)
same,viability,[1],105%
same,red/green cell ratio (normalised),[2],1.18 (inactive)
same,normalised cell number,[2]; [14],1.13
same,normalised cell number,[2]; [15],1.34
same,fold change,[3]; [16],0.928 (inactive)
same,fold change,[3]; [17],4.21
same,cell count,[3]; [18],7220
same,cell count,[3]; [19],7780
CC1=C(C(=O)O)N2C(=O)[C@@H](NC(=O)C(N)c3ccc(O)cc3)[C@H]2SC1 (stereo partly drawn),parasite load remaining,[1],82.3% (inactive) and 62.8% (inactive)
same,viability,[1],75.2% and 100%
same,red/green cell ratio (normalised),[2],1.2 (inactive)
same,normalised cell number,[2]; [14],1.16
same,normalised cell number,[2]; [15],1.4
same,fold change,[3]; [16],0.948 (inactive)
same,fold change,[3]; [17],3.02
same,cell count,[3]; [18],12000
same,cell count,[3]; [19],12700
CCC(C)C(=O)O[C@H]1C[C@H](O)C=C2C=C[C@H](C)[C@H](CC[C@@H](O)C[C@@H](O)CC(=O)O)C21 (stereo partly drawn),parasite load remaining,[1],152% (inactive) and 58.6% (inactive)
same,viability,[1],84.1% and 191%
same,red/green cell ratio (normalised),[2],0.96 (inactive)
same,normalised cell number,[2]; [14],1.19
same,normalised cell number,[2]; [15],1.14
same,fold change,[3]; [16],0.861 (inactive)
same,fold change,[3]; [17],5.53
same,cell count,[3]; [18],11700
same,cell count,[3]; [19],13500
CCOC(=O)C(C)(N)Cc1ccc(O)c(O)c1 (stereo not drawn),parasite load remaining,[1],15% (inactive)
same,viability,[1],103%
same,red/green cell ratio (normalised),[2],1.25 (inactive)
same,normalised cell number,[2]; [14],0.9
same,normalised cell number,[2]; [15],1.12
same,fold change,[3]; [16],0.926 (inactive)
same,fold change,[3]; [17],3.34
same,cell count,[3]; [18],12200
same,cell count,[3]; [19],13200
COCC1=C(C(=O)OC(C)OC(=O)OC(C)C)N2C(=O)[C@@H](NC(=O)/C(=N/OC)c3csc(N)n3)[C@H]2SC1 (stereo partly drawn),parasite load remaining,[1],42.3% (inactive)
same,viability,[1],194%
same,red/green cell ratio (normalised),[2],1.05 (inactive)
same,normalised cell number,[2]; [14],0.94
same,normalised cell number,[2]; [15],0.99
same,fold change,[3]; [16],0.924 (inactive)
same,fold change,[3]; [17],3.66
same,cell count,[3]; [18],12100
same,cell count,[3]; [19],13100
CC(=O)OCC(=O)[C@@]12OC(C)(C)O[C@@H]1CC1C3C[C@H](F)C4=CC(=O)C=C[C@]4(C)[C@@]3(F)[C@@H](O)C[C@@]12C (stereo partly drawn),parasite load remaining,[1],117% (inactive) and 83.7% (inactive)
same,viability,[1],77.1% and 96.2%
same,red/green cell ratio (normalised),[2],1.1 (inactive)
same,normalised cell number,[2]; [14],1.15
same,normalised cell number,[2]; [15],1.26
same,fold change,[3]; [16],0.893 (inactive)
same,fold change,[3]; [17],0.979
same,cell count,[3]; [18],6960
same,cell count,[3]; [19],7790
CO/N=C(/C(=O)NC1C(=O)N2C(C(=O)OC(C)OC(C)=O)=C(COC(N)=O)CSC12)c1ccco1 (stereo not drawn),parasite load remaining,[1],60.6% (inactive)
same,viability,[1],138%
same,red/green cell ratio (normalised),[2],1.1 (inactive)
same,normalised cell number,[2]; [14],0.93
same,normalised cell number,[2]; [15],1.02
same,fold change,[3]; [16],0.889 (inactive)
same,fold change,[3]; [17],1.77
same,cell count,[3]; [18],12300
same,cell count,[3]; [19],13900
CC(=O)O[C@]1(C(C)=O)CCC2C3C=C(Cl)C4=CC(=O)CC[C@]4(C)C3CC[C@@]21C (stereo partly drawn),parasite load remaining,[1],113% (inactive) and 26.4% (inactive)
same,viability,[1],84% and 106%
same,red/green cell ratio (normalised),[2],1.17 (inactive)
same,normalised cell number,[2]; [14],1.04
same,normalised cell number,[2]; [15],1.21
same,fold change,[3]; [16],0.904 (inactive)
same,fold change,[3]; [17],1.11
same,cell count,[3]; [18],9770
same,cell count,[3]; [19],10800
CC(C)(Oc1ccc(C(=O)c2ccc(Cl)cc2)cc1)C(=O)O,red/green cell ratio (normalised),[2],1.11 (inactive)
same,normalised cell number,[2]; [14],1.09
same,normalised cell number,[2]; [15],1.21
same,remaining NAD,[4],10 nM (inactive)
CN(Cc1cnc2nc(N)nc(N)c2n1)c1ccc(C(=O)NC(CCC(=O)O)C(=O)O)cc1 (stereo not drawn),fluorescence slope change,[5],-5.4% (inactive)
same,growth inhibition,[6],66% (active)
same,inhibition,[7],65% (active)
same,inhibition,[8],-1% (inactive)
same,growth inhibition,[9],91% (active)
same,survival,[10],10.7 (inactive)
same,red/green cell ratio (normalised),[2],0.89 (inactive)
same,normalised cell number,[2]; [14],1.15
same,normalised cell number,[2]; [15],1.02
same,z-score,"[11]; MELAS cybrid survival, CellTiter-Glo 48 h, stronger effect = higher value",-0.53 (inactive) and 1.15 (inactive)
same,z-score,"[11]; Rieske KO mouse fibroblast survival, CellTiter-Glo 72 h",0.183 and -0.283
same,remaining NAD,[4],10 nM (inactive)
same,luciferase signal,[12],32 AU (inactive)
same,z-score,[13],-1.2 (inactive)
CS(=O)(=O)c1ccc(C(O)[C@H](CF)NC(=O)C(Cl)Cl)cc1 (stereo partly drawn),parasite load remaining,[1],50.1% (inactive)
same,viability,[1],102%
same,red/green cell ratio (normalised),[2],0.78 (inactive)
same,normalised cell number,[2]; [14],0.91
same,normalised cell number,[2]; [15],0.71
same,fold change,[3]; [16],0.945 (inactive)
same,fold change,[3]; [17],2.12
same,cell count,[3]; [18],10700
same,cell count,[3]; [19],11400
C[C@]12CCC3c4ccc(OC(=O)c5ccccc5)cc4CCC3C1CCC2=O (stereo partly drawn),red/green cell ratio (normalised),[2],0.85 (inactive)
same,normalised cell number,[2]; [14],1.24
same,normalised cell number,[2]; [15],1.05
same,luciferase signal,[12],40 AU (inactive)
CC(=O)Oc1cc(C)c2c(c1C(OC(C)=O)OC(C)=O)Oc1c(c(C)c(OC(C)=O)c3c1C(OC(C)=O)OC3=O)OC2=O (stereo not drawn),red/green cell ratio (normalised),[2],0.89 (inactive)
same,normalised cell number,[2]; [14],1.03
same,normalised cell number,[2]; [15],0.92
same,luciferase signal,[12],124 AU (inactive)
COc1ccc(/C=C/C(=O)c2ccc(O)cc2O)cc1,red/green cell ratio (normalised),[2],1.07 (inactive)
same,normalised cell number,[2]; [14],0.93
same,normalised cell number,[2]; [15],0.99
same,luciferase signal,[12],100 AU (inactive)
